The source made the active and inactive calls.

The subject of assay [1] is PRMT1 (protein arginine N-methyltransferase 1). The assay is described as follows: PRMT1 binders on small-molecule microarrays, primary screen, biochemical, small-molecule microarray, 635 nm fluorescence (AID 1088).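 Note: binding of Prmt1 protein to compounds spotted on small-molecule microarray slides.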 The following applies: small-molecule microarray binding, higher = more signal.
The nature of assay [2]: yeast growth modulation, basal conditions, primary screen, YJM789 clinical isolate, OD600, 24 h (AID 1089).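 Note: growth of clinical yeast isolate S. cerevisiae YJM 789 seeded 1000 cells per well; test concentration not given here.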 To be noted: S. cerevisiae YJM789 growth, higher = more signal, called active from +8 up or from −8 down.
Assay [3] can be described thus: fission yeast growth modulation, primary screen, strain 972, OD600, 24 h, no modulator (AID 1090).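 Note: basal condition with compound alone and no growth modifier present; test concentration not given here.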 To be noted: S. pombe 972 growth, higher = more signal, called active from +8 up or from −8 down.
Assay [4] in a line: S. cerevisiae growth modulation with rapamycin, primary screen, strain BY4716, OD600, 96 h (AID 1091). Note: test concentration not given here. To be noted: higher = more signal, called active from +8 up or from −8 down.
Assay [5] concerns the target Torsin-1A-interacting protein 2 (Homo sapiens) (UniProt Q8NFQ8). Nature of the assay: LULL1 binders on small-molecule microarray, primary screen, cell lysate, human LULL1 lysate, 635/667 nm fluorescence (AID 1092).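 Note: probe is lysate of COS7 cells overexpressing human LULL1; score merges per-feature 667 nm fluorescence with signal-to-noise.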 The following applies: hLULL1 lysate binding, 635 nm fluorescence, higher = more signal.
Assay [6] is described as follows: E. coli growth modulation, two-sided OD650, primary screen, E. coli filamentation project, strain DRC41, 24 h (AID 1093).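 Note: MC1000 strain lacking acrAB efflux and sulA so SOS filamentation is blocked; test concentration not given here.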 The following applies: OD650, 24 h, higher = more signal, called active from +8 up or from −8 down.
A short description of assay [7]: small-molecule microarray binders of probe aLefty2, primary screen, biochemical, biotinylated probe, 635/667 nm fluorescence (AID 1094).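 Note: score merges spot fluorescence near 667 nm with spot signal-to-noise ratio.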 To be noted: higher = more signal.
The subject of assay [8] is Noggin (protein binding on small-molecule microarray). The assay is described as follows: Noggin binders on small-molecule microarray, primary screen, biochemical, 635/667 nm fluorescence (AID 1095).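 Note: score merges 667 nm feature fluorescence with signal to noise over triplicate slides.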 The following applies: 635 nm fluorescence, higher = more signal.
Assay [9] addresses Neurogenic locus notch homolog protein 3 (Homo sapiens) (UniProt Q9UM47). The assay is described as follows: NOTCH3 binders on small-molecule microarray, primary screen, biochemical, 635/667 nm fluorescence (AID 1096). The following applies: NOTCH3 binding, 635 nm fluorescence, higher = more signal.
The nature of assay [10]: small-molecule microarray binders of probe aEGFR, primary screen, biochemical, biotinylated probe, 635/667 nm fluorescence (AID 1097).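 Note: probe is a biotinylated anti-EGFR antibody binding compounds printed on slides; score combines fluorescence near 667 nm and signal to noise of each spot.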 The following applies: higher = more signal.
The test system of assay [11] is Plasmodium falciparum Sir2 (PF13_0152, Sir2A). The assay is described as follows: pfSir2 binders on small-molecule microarrays, primary screen, biochemical, small-molecule microarray, 635 nm fluorescence (AID 1098).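 Note: score merges spot fluorescence intensity with its signal-to-noise ratio.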 The following applies: small-molecule microarray binding, fluorescence 635 nm; higher = more signal.
A short description of assay [12]: small-molecule microarray binders of probe aDKK1, primary screen, biochemical, biotinylated probe, 635/667 nm fluorescence (AID 1099).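 Note: score merges 667nm spot fluorescence with signal to noise across triplicate slides; reference of the scale not given here.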 The following applies: higher = more signal.
Assay [13] can be described thus: small-molecule microarray binders of probe aCHRDL2, primary screen, biochemical, biotinylated probe, 635/667 nm fluorescence (AID 1100). To be noted: higher = more signal.
Assay [14] can be described thus: splicing luciferase reporter signal modulators, primary screen, spliceosome inhibition project, cell-based, HEK293, splice +/- reporter (AID 1101).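 Note: HEK293 cells carrying a splicing-competent luciferase reporter gene; test concentration not given here.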 The following applies: luminescence, 24 h, higher = more signal, called active from +8 up or from −8 down.
For assay [15], the target named is Fibroblast growth factor 10 (Homo sapiens) (UniProt O15520). The assay is described as follows: FGF10 binders on small-molecule microarrays, primary screen, biochemical, small-molecule microarray, 635 nm fluorescence (AID 1102). The following applies: FGF10 binding, fluorescence 635 nm, higher = more signal.
Assay [16] has as its system glycogen synthase kinase-3 (GSK3A per assay name; protocol says GSK3B). Nature of the assay: GSK3 binders on small-molecule microarrays, primary screen, biochemical, small-molecule microarray, 635 nm fluorescence, GSK3A (AID 1103). Note: the record names both GSK3A and GSK3B. The following applies: small-molecule microarray binding, fluorescence 635 nm; higher = more signal.
Assay [17] deals with Epidermal growth factor receptor (Homo sapiens) (UniProt P00533). Nature of the assay: EGFR binders on small-molecule microarrays, primary screen, biochemical, small-molecule microarray, 635 nm fluorescence (AID 1104).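 Note: score merges 667 nm emission intensity with spot signal to noise over triplicate slides.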 To be noted: EGFR binding, higher = more signal.
Assay [18] addresses Follistatin-related protein 3 (Homo sapiens) (UniProt O95633). Nature of the assay: FSTL3 binders on small-molecule microarrays, primary screen, biochemical, small-molecule microarray, 635 nm fluorescence (AID 1105).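 Note: score merges emission near 667 nm and signal to noise per printed spot across three slides.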 To be noted: FSTL3 binding, higher = more signal.
Assay [19] concerns the target Dickkopf-related protein 1 (Homo sapiens) (UniProt O94907). Nature of the assay: DKK1 binders on small-molecule microarrays, primary screen, biochemical, small-molecule microarray, 635 nm fluorescence scan (AID 1106).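 Note: score merges emission near 667 nm with signal to noise over three replicate slides.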 The following applies: DKK1 binding, higher = more signal.
Assay [20] concerns Inhibin beta A chain (activin A). The assay is described as follows: INHBA (activin A) binders on microarrays, primary screen, biochemical, small-molecule microarray, 635 nm fluorescence scan (AID 1107).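 Note: mouse activin A protein probed at 4.33 µg/mL on printed slides; score merges bound-protein fluorescence near 667 nm with spot signal-to-noise.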 To be noted: small-molecule microarray binding, higher = more signal.

Chain of Epidermal growth factor receptor (Homo sapiens) (P00533 whole entry, looked up): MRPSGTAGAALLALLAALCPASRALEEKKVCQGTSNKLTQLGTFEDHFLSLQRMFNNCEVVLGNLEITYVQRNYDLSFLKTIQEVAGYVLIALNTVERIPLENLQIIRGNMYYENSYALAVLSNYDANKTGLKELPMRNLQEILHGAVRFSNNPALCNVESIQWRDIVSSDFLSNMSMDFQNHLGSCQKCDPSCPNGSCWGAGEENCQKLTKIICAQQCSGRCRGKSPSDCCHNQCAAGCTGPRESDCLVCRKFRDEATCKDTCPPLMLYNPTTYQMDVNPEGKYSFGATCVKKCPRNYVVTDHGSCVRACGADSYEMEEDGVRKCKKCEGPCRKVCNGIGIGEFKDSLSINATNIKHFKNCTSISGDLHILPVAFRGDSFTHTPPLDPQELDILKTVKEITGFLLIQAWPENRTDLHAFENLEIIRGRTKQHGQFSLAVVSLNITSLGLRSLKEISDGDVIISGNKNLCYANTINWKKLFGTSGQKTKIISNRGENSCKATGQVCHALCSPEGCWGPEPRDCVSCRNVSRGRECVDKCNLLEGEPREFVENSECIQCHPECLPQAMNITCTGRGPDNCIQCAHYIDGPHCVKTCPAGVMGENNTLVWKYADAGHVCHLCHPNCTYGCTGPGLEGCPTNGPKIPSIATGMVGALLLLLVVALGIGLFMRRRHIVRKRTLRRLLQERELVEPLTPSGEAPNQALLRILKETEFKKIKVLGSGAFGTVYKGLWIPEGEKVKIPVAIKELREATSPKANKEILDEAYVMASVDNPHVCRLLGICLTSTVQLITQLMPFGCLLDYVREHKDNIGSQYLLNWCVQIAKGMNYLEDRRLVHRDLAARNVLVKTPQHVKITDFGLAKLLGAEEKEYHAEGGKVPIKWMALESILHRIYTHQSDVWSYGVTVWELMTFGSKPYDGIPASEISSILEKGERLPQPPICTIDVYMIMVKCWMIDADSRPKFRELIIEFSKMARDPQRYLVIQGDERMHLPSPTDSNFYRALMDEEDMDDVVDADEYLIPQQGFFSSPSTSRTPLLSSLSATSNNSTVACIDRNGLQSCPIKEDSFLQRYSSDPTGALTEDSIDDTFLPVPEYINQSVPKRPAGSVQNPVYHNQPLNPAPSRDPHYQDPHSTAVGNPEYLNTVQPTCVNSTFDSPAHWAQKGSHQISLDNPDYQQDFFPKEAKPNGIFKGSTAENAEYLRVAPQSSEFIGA
Chain of Dickkopf-related protein 1 (Homo sapiens) (O94907 whole entry, looked up): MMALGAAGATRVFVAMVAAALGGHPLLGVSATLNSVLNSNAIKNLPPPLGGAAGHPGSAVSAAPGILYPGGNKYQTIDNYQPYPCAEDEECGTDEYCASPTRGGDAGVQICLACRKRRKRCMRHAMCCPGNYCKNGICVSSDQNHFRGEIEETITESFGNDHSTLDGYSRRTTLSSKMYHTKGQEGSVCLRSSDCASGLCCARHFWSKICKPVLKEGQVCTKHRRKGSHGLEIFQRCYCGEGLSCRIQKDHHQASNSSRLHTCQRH
Chain of Follistatin-related protein 3 (Homo sapiens) (O95633 whole entry, looked up): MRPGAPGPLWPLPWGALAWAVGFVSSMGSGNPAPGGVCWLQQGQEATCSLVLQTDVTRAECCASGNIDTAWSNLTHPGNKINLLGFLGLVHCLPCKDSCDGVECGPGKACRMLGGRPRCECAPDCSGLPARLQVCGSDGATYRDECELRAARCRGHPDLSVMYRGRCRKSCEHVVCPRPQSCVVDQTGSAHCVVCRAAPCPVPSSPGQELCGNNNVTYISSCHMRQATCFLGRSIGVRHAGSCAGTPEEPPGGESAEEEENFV
Chain of Neurogenic locus notch homolog protein 3 (Homo sapiens) (Q9UM47 whole entry, looked up): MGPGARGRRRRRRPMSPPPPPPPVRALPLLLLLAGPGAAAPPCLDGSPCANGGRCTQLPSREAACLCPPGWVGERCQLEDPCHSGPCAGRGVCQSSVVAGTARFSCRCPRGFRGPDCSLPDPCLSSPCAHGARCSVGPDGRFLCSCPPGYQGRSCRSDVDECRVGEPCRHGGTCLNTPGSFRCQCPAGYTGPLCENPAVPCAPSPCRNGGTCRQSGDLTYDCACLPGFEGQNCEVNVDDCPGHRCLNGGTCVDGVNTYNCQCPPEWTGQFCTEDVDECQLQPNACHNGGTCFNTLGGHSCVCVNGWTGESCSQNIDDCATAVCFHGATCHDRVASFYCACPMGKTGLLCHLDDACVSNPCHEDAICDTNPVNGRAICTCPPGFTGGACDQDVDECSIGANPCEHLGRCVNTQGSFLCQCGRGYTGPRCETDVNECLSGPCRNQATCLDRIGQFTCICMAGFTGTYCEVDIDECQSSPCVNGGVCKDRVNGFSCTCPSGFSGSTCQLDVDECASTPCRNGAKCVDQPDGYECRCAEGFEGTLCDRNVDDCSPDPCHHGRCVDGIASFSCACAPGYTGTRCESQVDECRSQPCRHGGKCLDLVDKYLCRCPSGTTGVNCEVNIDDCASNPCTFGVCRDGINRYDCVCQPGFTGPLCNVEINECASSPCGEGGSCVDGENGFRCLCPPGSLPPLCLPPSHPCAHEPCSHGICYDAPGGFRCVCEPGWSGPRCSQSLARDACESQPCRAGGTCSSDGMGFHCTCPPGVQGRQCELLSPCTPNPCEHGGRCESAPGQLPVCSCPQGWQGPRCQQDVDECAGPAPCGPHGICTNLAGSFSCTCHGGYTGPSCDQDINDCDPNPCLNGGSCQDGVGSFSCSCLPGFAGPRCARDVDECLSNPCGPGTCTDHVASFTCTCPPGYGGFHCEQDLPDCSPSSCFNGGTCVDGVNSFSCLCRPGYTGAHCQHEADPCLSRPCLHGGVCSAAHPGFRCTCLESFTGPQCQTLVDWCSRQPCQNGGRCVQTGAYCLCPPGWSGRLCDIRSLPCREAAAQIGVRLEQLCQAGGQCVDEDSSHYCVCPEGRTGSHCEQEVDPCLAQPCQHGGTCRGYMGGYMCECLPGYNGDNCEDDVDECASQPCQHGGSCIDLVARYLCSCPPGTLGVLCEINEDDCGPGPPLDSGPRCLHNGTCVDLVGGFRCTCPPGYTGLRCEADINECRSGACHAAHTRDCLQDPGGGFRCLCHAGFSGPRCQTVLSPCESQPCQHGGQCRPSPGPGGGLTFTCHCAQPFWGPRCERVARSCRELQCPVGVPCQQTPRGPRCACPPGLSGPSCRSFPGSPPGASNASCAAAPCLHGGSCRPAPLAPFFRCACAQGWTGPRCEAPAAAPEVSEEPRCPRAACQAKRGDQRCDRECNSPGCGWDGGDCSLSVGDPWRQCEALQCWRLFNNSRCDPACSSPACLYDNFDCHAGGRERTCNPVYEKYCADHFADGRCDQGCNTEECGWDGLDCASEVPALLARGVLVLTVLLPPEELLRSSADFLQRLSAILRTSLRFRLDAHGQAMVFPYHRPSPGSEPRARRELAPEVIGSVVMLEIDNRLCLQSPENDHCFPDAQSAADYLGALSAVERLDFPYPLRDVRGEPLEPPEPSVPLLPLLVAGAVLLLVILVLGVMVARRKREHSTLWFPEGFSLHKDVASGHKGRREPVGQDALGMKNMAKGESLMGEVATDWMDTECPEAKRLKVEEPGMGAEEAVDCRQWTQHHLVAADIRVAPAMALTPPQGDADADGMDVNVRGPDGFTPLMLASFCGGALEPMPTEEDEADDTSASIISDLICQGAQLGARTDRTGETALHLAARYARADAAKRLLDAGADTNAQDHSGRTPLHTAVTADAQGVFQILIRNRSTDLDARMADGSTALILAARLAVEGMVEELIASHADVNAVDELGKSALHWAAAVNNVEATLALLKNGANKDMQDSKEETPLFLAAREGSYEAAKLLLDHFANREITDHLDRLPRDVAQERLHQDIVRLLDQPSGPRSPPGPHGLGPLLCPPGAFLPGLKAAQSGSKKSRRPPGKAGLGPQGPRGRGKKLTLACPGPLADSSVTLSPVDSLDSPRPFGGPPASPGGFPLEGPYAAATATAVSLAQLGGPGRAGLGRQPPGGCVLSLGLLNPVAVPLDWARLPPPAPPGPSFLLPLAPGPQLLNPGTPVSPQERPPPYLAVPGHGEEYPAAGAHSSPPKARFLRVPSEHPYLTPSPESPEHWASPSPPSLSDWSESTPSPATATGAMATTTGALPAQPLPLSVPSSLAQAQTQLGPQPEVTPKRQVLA
Chain of Torsin-1A-interacting protein 2 (Homo sapiens) (Q8NFQ8 whole entry, looked up): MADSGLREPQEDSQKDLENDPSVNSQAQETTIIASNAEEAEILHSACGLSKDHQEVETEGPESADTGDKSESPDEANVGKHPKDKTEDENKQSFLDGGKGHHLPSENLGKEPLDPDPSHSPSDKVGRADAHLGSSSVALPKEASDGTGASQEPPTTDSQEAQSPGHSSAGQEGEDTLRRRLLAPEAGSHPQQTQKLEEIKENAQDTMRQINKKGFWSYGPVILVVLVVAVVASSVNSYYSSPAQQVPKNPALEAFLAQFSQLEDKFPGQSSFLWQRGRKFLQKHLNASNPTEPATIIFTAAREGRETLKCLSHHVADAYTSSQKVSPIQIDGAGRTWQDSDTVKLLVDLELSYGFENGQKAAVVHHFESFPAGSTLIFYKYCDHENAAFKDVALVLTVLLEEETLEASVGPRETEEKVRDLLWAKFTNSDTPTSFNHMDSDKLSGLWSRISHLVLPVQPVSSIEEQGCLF
Chain of Fibroblast growth factor 10 (Homo sapiens) (O15520 whole entry, looked up): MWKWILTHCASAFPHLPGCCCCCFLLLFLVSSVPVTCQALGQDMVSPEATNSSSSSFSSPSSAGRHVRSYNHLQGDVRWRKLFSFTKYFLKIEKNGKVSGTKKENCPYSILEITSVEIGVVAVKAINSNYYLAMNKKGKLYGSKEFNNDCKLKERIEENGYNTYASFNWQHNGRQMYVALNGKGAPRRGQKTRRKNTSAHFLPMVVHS

Turning to `COc1ccc(COC(=O)NN=C2C[C@@H](O)[C@@H](O)[C@@H]3[C@@H]4C(=O)N(Cc5ccc6c(c5)OCO6)C(=O)[C@@H]4CC[C@@H]23)cc1`, the composite z-score in assay [1] is -0.291; in assay [5], 0.529; in [7], 0.63; in assay [8], -0.666; in assay [9] it was -0.303; in [10], -0.187. In addition, the composite z-score is -0.454 in assay [11]; 0.911 in assay [12]; 1.39 in assay [13]; -0.0715 in assay [15]; -0.52 in assay [16]; -0.451 in assay [17]. For the same compound, the results for the composite z-score in assay [18], in assay [19] and in assay [20] were -0.226, -0.539 and 0.556, respectively. Besides, the z-score in assay [2] was -1.65 (inactive); in [3] it was -0.654 (inactive); in [4], -0.731 (inactive); in [6], -0.486 (inactive); in assay [14], -1.36 (inactive).

Consider `CCCCCN1CC=CC23O[C@@H]4C=CCOC(=O)[C@@H]4[C@H]2C(=O)N(CCCCCCO)[C@@H]3C1=O` (stereo not given in full), for which the composite z-score is -0.0856 in assay [1]; 0.865 in assay [5]; -0.0436 in assay [7]; -1.38 in assay [8]; -0.973 in [9]; -0.254 in assay [10]. Moreover, the composite z-score in assay [11] was 1.93; in [12], -0.0936; in assay [13] it was 0.734; in assay [15], -0.655; in [16], -1.08; in assay [17], -1.31. Besides, the values for the composite z-score in [18], in assay [19] and in assay [20] were -1.81, -1.54 and -0.395, respectively. Besides, the z-score in [2] is -0.44 (inactive); in [3] it was -0.183 (inactive); in assay [4], -0.291 (inactive); in assay [6], 0.0293 (inactive); in assay [14], -0.0127 (inactive).

In the case of `COC(=O)[C@H](C)NC(=O)CCC1CC(OC(=O)NCCc2ccc(F)cc2)CC2(CCCC(COC(=O)NCC(c3ccccc3)c3ccccc3)O2)O1` (stereo not given in full), the composite z-score in assay [1] was 0.915; in assay [5], 1.88; in assay [7], -0.175; in assay [8], 0.409; in [9], 0.897; in assay [10], -0.094. The composite z-score in assay [11] is 0.713; in [12], -0.389; in [13], -0.498; in assay [15], 0.377; in assay [16], 0.756; in assay [17], 0.384. In addition, the composite z-score is 0.691 in assay [18], 0.457 in assay [19] and -0.0097 in assay [20]. Also, the z-score in [2] was 0.304 (inactive); in assay [3], 0.917 (inactive); in [4] it was 1.56 (inactive); in assay [6], 0.115 (inactive); in [14] it was -0.527 (inactive).

Take `CCN1C(=O)[C@H]2[C@H]3[C@H](O)[C@H](O)CC(=NOC[C@@H](C)[C@H](OCc4ccccc4)C(C)C)[C@@H]3CC[C@H]2C1=O`: the composite z-score in [1] is 0.607; in [5] it was 0.8; in assay [7] it was -0.145; in assay [8], 0.355; in [9] it was 0.457; in assay [10], -0.0936. Besides, the composite z-score in assay [11] is 1.16; in [12], -0.035; in assay [13], -0.171; in [15] it was 0.405; in assay [16] it was 0.254; in assay [17], 0.108. For the same compound, the composite z-score was determined as 0.284 in assay [18], 0.132 in assay [19] and 0.359 in assay [20]. For the same compound, the z-score in assay [2] was -1.05 (inactive); in assay [3], -4.13 (inactive); in assay [4], -0.673 (inactive); in [6], 0.568 (inactive); in [14], 0.879 (inactive).

Consider `O=C1CCCC2OC12C(O)CCc1ccccc1` (stereo not given), for which the composite z-score was -0.071 in [1]; -0.0258 in assay [5]; -0.215 in [7]; 0.373 in [8]; 0.0248 in [9]; 0.395 in assay [10]. Besides, the composite z-score in assay [11] was -0.2; in assay [12], -0.45; in assay [13] it was -0.503; in [15], 0.558; in assay [16], 0.263; in assay [17] it was 0.548. Besides, the composite z-score in assay [18] amounted to 0.495; in assay [19], 0.372; in assay [20], 0.399. In addition, the z-score in assay [2] is 0.238 (inactive); in assay [3], 0.211 (inactive); in assay [4], 0.164 (inactive); in [6] it was 0.454 (inactive); in [14], 0.00999 (inactive).

The values above are taken from PubChem BioAssay.
